Data: PubChem BioAssay AID588405 (Sanford-Burnham Center for Chemical Genomics, 2011)
Hit rate of the full screen: of about 360,000 compounds, about 6,200 (1.7%) were called active.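 Rule for the calls: active = inhibition of at least 50% at 20 µM; inactive = the rest.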 This excerpt belongs to a sample that is enriched for actives.

Experiment: inhibition of PEG-3 promoter activity – cell-based, HeLa, luciferase luminescence, primary screen (AID 588405)
Conditions: HeLa PEG-Prom luciferase reporter, overnight, at 20 µM, hits give high values
For `COc1ccccc1NC(=O)CCC(=O)N1CC(C)Oc2ccc(C)cc21` (centres undefined), the inhibition was 14.5% (inactive). With `O=C(NC(Nc1nc2ccc([N+](=O)[O-])cc2s1)(C(F)(F)F)C(F)(F)F)c1ccccc1` the inhibition was 68.7% (active). In the case of `CN(Cc1ccccc1F)C(=O)C(Cc1ccccc1)NC(=O)c1ccccc1` (centres undefined), the inhibition is reported as 53.2% (active). For `CCc1nc2ccc(C(=O)Nc3cccc(OC)c3)cn2c1N(CCC(C)C)CCN(C)C`, the inhibition was -15.1% (inactive). In the case of `CCCN1CCN(C(=O)Cn2ncc3ccccc32)CC1`, the inhibition is reported as 6.83% (inactive). For `Cn1cncc1C#Cc1c(-c2ccsc2)sc2ccccc12`, the inhibition was 44.3% (inactive). For `CC(C)CCN1CCN(Cc2cn[nH]c2C2CCCCC2)CC1CCO` (centres undefined), the inhibition was 8.83% (inactive). In the case of `Cc1nc2c(-c3ccccc3)c(C)[nH]n2c(=O)c1Cl`, the inhibition is reported as 13.1% (inactive). In the case of `COc1cccc(/C=C2\SC(=S)N(CCCC(=O)N3CCOCC3)C2=O)c1`, the inhibition is reported as -13.7% (inactive). In the case of `NC(=O)CSc1nnc(NC(=O)c2ccc(Br)o2)s1`, the inhibition is reported as -5.94% (inactive). With `COc1ccc(C(N)c2csc(NC(=O)Nc3cccc(C(F)(F)F)c3)n2)cc1` (centres undefined) the inhibition was 96.6% (active). With `Cc1c(-c2ccccc2)nc(N)c(C#N)c1-c1cccs1` the inhibition was 12.9% (inactive). In the case of `COc1ccc2c3c1O[C@H]1C[C@@H](O)C=C[C@@]31CCN(C)C2`, the inhibition is reported as -14.7% (inactive). For `Cc1ccc(N2C(=O)CC(NCc3ccc4c(c3)OCO4)C2=O)cc1Cl` (centres undefined), the inhibition was -15.9% (inactive). For `O=C(Nc1cccc(S(=O)(=O)N2CCOCC2)c1)C12CC3CC(CC(C3)C1)C2`, the inhibition was 13.8% (inactive). For `CC(=O)Nc1ccc(-c2cn3cccnc3n2)cc1`, the inhibition was -72.3% (inactive). In the case of `CCCNC(=O)c1cc(C2CCCN(C(=O)c3ccc4c(c3)CCO4)C2)on1` (centres undefined), the inhibition is reported as 11% (inactive). In the case of `Clc1ccc(-c2cc(-c3ccccn3)on2)c(Cl)c1`, the inhibition is reported as -90.8% (inactive). For `CCOC(=O)C1CCCN(C(=O)c2cccc3ccccc23)CC1` (centres undefined), the inhibition was 10.3% (inactive). For `Cc1ccc(-c2nc3ccccc3[nH]2)cc1NC(=O)c1sc2ccccc2c1Cl`, the inhibition was 50.7% (active). In the case of `CN(C)c1cccc(NC(=O)c2ccc(-c3ccc(F)c(F)c3)c3ccoc23)c1`, the inhibition is reported as -43.1% (inactive). In the case of `Cc1cc(C)cc(C(=O)NCCN2CCOCC2)c1`, the inhibition is reported as 3.53% (inactive). In the case of `CSc1ccc(C(=O)C2CCCN(C(=O)c3ccc(C)nc3)C2)cc1` (centres undefined), the inhibition is reported as 1.04% (inactive). In the case of `Clc1ccccc1Nc1nc(NCc2cccs2)nc2ccsc12`, the inhibition is reported as 7.17% (inactive).
